SMARCA2 activ: SMARCA2 function activation, primary screen; activation, % at 9.1 µM; MG213 cells, MMTV-luciferase reporter, dexamethasone, overnight; AID 652017; actives 1% (n = 370,000); in the data active = activation above about 7.8%;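 also: 0% = vehicle wells and 100% = reference activator wells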
hgDAF12 agonist: activates the H. glycines DAF-12 receptor ligand-binding domain; HEK293 GAL4-hgDAF12 UAS-luciferase reporter, agonist luminescence; normalized to butyrate control; activation, % at 6.8 µM; actives 1.8% (n = 370,000);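 active = activation above a cutoff set at the mean of all screened compounds plus 3 SD, cut at about 10% in these data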;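 also: 0% = DMSO wells and 100% = sodium butyrate wells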
ssDAF12 agonist: activators of S. stercoralis DAF-12 nuclear receptor; HEK293 ssDAF-12/GRIP1 lit1-tk-luc reporter, luminescence; % of 3 µM dafachronic acid response; activation, % at 6.8 µM; actives 1% (n = 370,000);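 active = activation above the mean over all tested compounds plus 3 SD, cut at about 0.9% in these data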;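 also: 0% = DMSO-only wells and 100% = 3 µM delta7-dafachronic acid wells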
DAX1 inh-1: blocks DAX1 repression of SF-1 activated StAR promoter; HEK293T StAR-luciferase reporter, SF-1/DAX-1 repression relief; inhibition, % at 6.8 µM; actives 1.1% (n = 370,000);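 active = inhibition above the mean over all tested compounds plus 3 SD, cut at about 3.6% in these data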;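 also: 0% = DAX-1 cells with DMSO and 100% = cells lacking DAX-1 with DMSO; higher inhibition means more luminescence from relief of DAX-1 repression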
hcDAF12 agonist: activators of H. contortus DAF-12 nuclear receptor | HEK293 hcDAF-12 lit1-tk-luc reporter, luminescence; 0% DMSO, 100% Δ7-dafachronic acid | activation, % at 6.8 µM | actives 1.4% (n = 370,000) | AID 652067;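 active = activation above the mean of all tested compounds plus 3 SD, cut at about 5.5% in these data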;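 also: 100% = response to 3 µM Δ7-dafachronic acid high control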
DAX1 inh-2: NR0B1 (DAX1) inhibition; HEK293 Gal4-DAX1 luciferase reporter, luminescence; inhibition, % at 6.75 µM; AID 504766; actives 0.99% (n = 340,000);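 active = inhibition above the mean over all tested compounds plus 3 SD, cut at about 4.2% in these data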;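 also: 0% = DAX1-transfected cells with DMSO and 100% = empty-vector control cells with DMSO; inhibition shows as a rise in luminescence from relieved DAX1 repression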
Target sequence (P51843 207-470 limits assumed): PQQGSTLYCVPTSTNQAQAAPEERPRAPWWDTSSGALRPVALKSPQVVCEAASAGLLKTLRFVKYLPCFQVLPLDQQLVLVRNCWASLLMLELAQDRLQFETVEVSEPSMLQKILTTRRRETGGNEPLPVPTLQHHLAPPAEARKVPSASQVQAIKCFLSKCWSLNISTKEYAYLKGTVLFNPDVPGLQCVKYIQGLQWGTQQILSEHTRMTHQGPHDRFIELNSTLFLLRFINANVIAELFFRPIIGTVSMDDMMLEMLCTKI
* marks the source's active call; other numbers are inactive results; ! = not active in a repeat. This is a sample that favours compounds with a hit; in the whole collection about 4.8% have one here.

Cc1ccc(N2C(=O)NC(=O)/C(=C\c3cn(CC(=O)O)c4ccccc34)C2=O)cc1 was read as SMARCA2 activ 0, hgDAF12 agonist 2, ssDAF12 agonist 1.4*, DAX1 inh-1 0, hcDAF12 agonist 4 and DAX1 inh-2 2.
`c1ccc(-c2nc(N3CCOCC3)s[n+]2-c2ccccc2)cc1` gave SMARCA2 activ 0, hgDAF12 agonist 12*, ssDAF12 agonist 0, DAX1 inh-1 2, hcDAF12 agonist 3 and DAX1 inh-2 2.
`c1ccc2c(CN3CCCCC3)c[nH]c2c1` gave SMARCA2 activ -5, hgDAF12 agonist 3, ssDAF12 agonist 0, DAX1 inh-1 1, hcDAF12 agonist 2 and DAX1 inh-2 -1.
For Nc1ccc(-c2ccccc2)cc1 the results were SMARCA2 activ 0, hgDAF12 agonist 7, ssDAF12 agonist 0, DAX1 inh-1 3, hcDAF12 agonist 1 and DAX1 inh-2 0.
CC(C)NS(=O)(=O)c1ccc(OCC(=O)N2CCN(C)CC2)cc1 was read as SMARCA2 activ 0, hgDAF12 agonist 6, ssDAF12 agonist -1, DAX1 inh-1 0, hcDAF12 agonist 0 and DAX1 inh-2 4.4*.
Screening CN1CCCCC1c1ccc(-c2cccnc2)nc1 (centres undefined) returned SMARCA2 activ 0, hgDAF12 agonist 5, ssDAF12 agonist 1, DAX1 inh-1 2, hcDAF12 agonist -2 and DAX1 inh-2 7.3*.
Cc1nn(CC(C)C)c(Cl)c1C(=O)NC1CCC(C)CC1 (centres undefined) was read as SMARCA2 activ 6, hgDAF12 agonist 6, ssDAF12 agonist 1, DAX1 inh-1 4.2*, hcDAF12 agonist 4 and DAX1 inh-2 1.
O=C1NC(=O)C(=Cc2ccccc2Oc2ccc(F)cc2)C(=O)N1 was read as SMARCA2 activ -3, hgDAF12 agonist 0, ssDAF12 agonist 0, DAX1 inh-1 1, hcDAF12 agonist 0 and DAX1 inh-2 0.
O=C(Oc1c(Cl)cc(Cl)c2ccccc12)N1CCCCC1 was read as SMARCA2 activ 3, hgDAF12 agonist 2, ssDAF12 agonist -1, DAX1 inh-1 1, hcDAF12 agonist -1 and DAX1 inh-2 0.
For COc1cccc(-n2c(=S)[nH]c3ccccc3c2=O)c1 the results were SMARCA2 activ -2, hgDAF12 agonist 0, ssDAF12 agonist -2, DAX1 inh-1 -1, hcDAF12 agonist 3 and DAX1 inh-2 -1.
COc1ccc2[nH]c3c(c2c1)CCNC3C (centres undefined) was read as SMARCA2 activ -2, hgDAF12 agonist -1, ssDAF12 agonist 0, DAX1 inh-1 -1, hcDAF12 agonist 5.7* and DAX1 inh-2 2.
`COc1ccc(Cl)cc1N=Cc1c(O)n(C)c(=O)n(C)c1=O` gave SMARCA2 activ 0, hgDAF12 agonist 4, ssDAF12 agonist -1, DAX1 inh-1 0, hcDAF12 agonist -3 and DAX1 inh-2 0.
`CCC(Oc1cc(Cl)ccc1Cl)C(=O)N1CCC2(CC1)OCCO2` (centres undefined) gave SMARCA2 activ 4, hgDAF12 agonist 0, ssDAF12 agonist -1, DAX1 inh-1 1, hcDAF12 agonist -1 and DAX1 inh-2 1.
Cc1ccc(N2C(=O)NC(=O)/C(=C/c3ccc(OC(=O)c4cccs4)cc3)C2=O)cc1 was read as SMARCA2 activ -4, hgDAF12 agonist 2, ssDAF12 agonist -1, DAX1 inh-1 1, hcDAF12 agonist -2 and DAX1 inh-2 1.
For c1ccc2[nH]c(CCN3CCCCC3)nc2c1 the results were SMARCA2 activ 3, hgDAF12 agonist -3, ssDAF12 agonist -1, DAX1 inh-1 0, hcDAF12 agonist -1 and DAX1 inh-2 0.
CCCCn1c(=O)c(C(=O)NCCc2ccccc2)c(O)c2ccccc21 was read as SMARCA2 activ -2, hgDAF12 agonist 1, ssDAF12 agonist -2, DAX1 inh-1 0, hcDAF12 agonist -2 and DAX1 inh-2 5.1*.
`O=C(O)Cn1cc(/C=C2\C(=O)NC(=O)N(c3ccc(Br)cc3)C2=O)c2ccccc21` gave SMARCA2 activ -5, hgDAF12 agonist 3, ssDAF12 agonist 1.2*, DAX1 inh-1 0, hcDAF12 agonist 5.6* and DAX1 inh-2 -1.
`CN1CCN(c2ccc(NC(=O)Oc3ccccc3)cc2)CC1` gave SMARCA2 activ 3, hgDAF12 agonist 0, ssDAF12 agonist -1, DAX1 inh-1 -1, hcDAF12 agonist -2 and DAX1 inh-2 -1.
Screening CCCCn1c(O)c(C(=O)/C=C/c2c[nH]c3ccccc23)c(=O)[nH]c1=O returned SMARCA2 activ 1, hgDAF12 agonist -2, ssDAF12 agonist -1, DAX1 inh-1 0, hcDAF12 agonist 6.0* and DAX1 inh-2 1.
C=C1[C@@H](C)[C@H]2[C@H](Cc3ccccc3)NC(=O)[C@]23OC(=O)/C=C/[C@H](O)CCC[C@@H](C)C/C=C/[C@H]3[C@@H]1O was read as SMARCA2 activ -4, hgDAF12 agonist -7, ssDAF12 agonist -1, DAX1 inh-1 -4, hcDAF12 agonist -2 and DAX1 inh-2 -2.
For Cc1nc2ccsc2c(=O)n1-c1ccccc1Cl the results were SMARCA2 activ 0, hgDAF12 agonist 0, ssDAF12 agonist -1, DAX1 inh-1 0, hcDAF12 agonist 0 and DAX1 inh-2 0.
`COc1ccc(C(=O)C2CCCN(CC3CCCCC3)C2)cc1OC` (centres undefined) gave SMARCA2 activ 0, hgDAF12 agonist 4, ssDAF12 agonist -1, DAX1 inh-1 3.9* and hcDAF12 agonist 2.
For Cn1c(=O)c2c(nc(-c3ccc(N(CCCl)CCCl)cc3)n2C)n(C)c1=O the results were SMARCA2 activ -1, hgDAF12 agonist -1, ssDAF12 agonist -2, DAX1 inh-1 -2, hcDAF12 agonist -1 and DAX1 inh-2 -2.
For Oc1ccc2ccccc2c1CN1CC=C(c2ccccc2)CC1 the results were SMARCA2 activ -5, hgDAF12 agonist 0, ssDAF12 agonist -1, DAX1 inh-1 1, hcDAF12 agonist 1 and DAX1 inh-2 5.2*.
For c1ccc(CN2CCc3nc4ccccc4cc3C2)cc1 the results were SMARCA2 activ 3, hgDAF12 agonist 12*, ssDAF12 agonist -1, DAX1 inh-1 0, hcDAF12 agonist 1 and DAX1 inh-2 2.
C[C@]1(O)CC[C@H]2[C@@H]3CCC4=CC(=O)CC[C@]4(C)[C@@]3(F)[C@@H](O)C[C@@]21C was read as SMARCA2 activ -3, hgDAF12 agonist -1, ssDAF12 agonist -1, DAX1 inh-1 0, hcDAF12 agonist 0 and DAX1 inh-2 1.
For COC(=O)C1=Nc2ccccc2/C1=C\c1c(O)n(-c2cc(OC)ccc2OC)c(=O)[nH]c1=O the results were SMARCA2 activ -2, hgDAF12 agonist 3, ssDAF12 agonist -1, DAX1 inh-1 0, hcDAF12 agonist 5.8* and DAX1 inh-2 0.
CCOP(=O)(OCC)C1(C(=O)O)CCCC1 was read as SMARCA2 activ -4, hgDAF12 agonist 0, ssDAF12 agonist -1, DAX1 inh-1 -1, hcDAF12 agonist -1 and DAX1 inh-2 5.1*.

From PubChem
